About 2,100 (3.2%) of roughly 65,000 compounds showed an effect of 50% or more. The median lay at about -52%. This is one part of a sample in which strong results are shown more often than they occur.

Here are results for 51 molecules from ChEMBL document CHEMBL4513216, “Probing the Open Global Health Chemical Diversity Library for Multistage-Active Starting Points for Next-Generation Antimalarials” (ACS Infect Dis, 2020).

The subject of the experiment is Plasmodium falciparum. Description: Screen against P. falciparum Asexual Blood Stage (ABS), at 5uM. Type of experiment: functional, Dd2. As to conditions: tested at 5 uM.
For `CO[C@H]1CCN(C2CCOCC2)C[C@@H]1Cc1ccccc1`, the INHIBITION is reported as 78.7%.

Take `CC(C)NC(=O)N1CCOC2(CCCNC2)C1` (stereo unspecified): the INHIBITION is reported as -67.8%.

As to `c1cnc(N2CCOCC3(CN(Cc4ccsc4)CCO3)C2)nc1` (stereo unspecified), the INHIBITION was -62.3%.

For `CC(C)n1ccc2c(C(=O)NC3CN4CCC3CC4)cccc21` (stereo unspecified), the INHIBITION is on record as -67.1%.

Turning to `CN(C)C(=O)CN1C[C@@H]2OCCN(c3ncc(F)cn3)[C@@H]2C1`, the INHIBITION is recorded as -196%.

Regarding `O=C1CSC(c2ccc3c(c2)OCO3)c2cnn(C3CCCCC3)c2N1` (stereo unspecified), the INHIBITION is -33%.

For `CCC(CC)C(=O)N1CCOC2(CNC2)C1`, the INHIBITION is reported as -94.6%.

`Cc1noc(C)c1CC(=O)N1CCCN(Cc2cscn2)CC1`: the INHIBITION was found to be 63.9%.

As to `O=C(C1CNCCO1)N1CCCC(c2ccccc2)(c2ccccc2)C1` (stereo unspecified), the INHIBITION is 79.5%.

In the case of `O=C(C[C@@H]1COC[C@H]2CN(Cc3cccnc3)C[C@@H]12)NCC1CC1`, the INHIBITION is on record as -71.5%.

For the molecule `COc1ccc(CC(C)(O)CNC(=O)c2cccs2)cc1` (stereo unspecified), the INHIBITION was 89.1%.

As for `CCc1ccc2nc(NCCCN(CCO)CCO)cc(C)c2c1`, the INHIBITION turned out to be 83.4%.

`CN(CCOCC1CC1)C(=O)Nc1ccc(C#N)c(Cl)c1`: the INHIBITION was -115%.

On to `CN(C)C[C@H]1C[C@@H]2CN(Cc3ccco3)C[C@@H]2O1`, for which the INHIBITION was found to be 38.9%.

For the molecule `Cc1n[nH]cc1C(=O)NCc1cccnc1N1CCc2ccccc2C1`, the INHIBITION is 75.3%.

Regarding `O=C(NCC(=O)N1CCC2(CC1)OCCO2)c1ccoc1`, the INHIBITION was -196%.

As for `Cc1noc(C)c1C(=O)N1CCOC2(COCCN(C(C)C)C2)C1` (stereo unspecified), the INHIBITION is -57.3%.

Consider `CN1CCN(c2ccc(CO)cc2F)CC1`, for which the INHIBITION is -62.7%.

Regarding `CN(C)c1cc(C2CCCNC2)ccn1` (stereo unspecified), the INHIBITION is -11.8%.

In the case of `O=C1CC2(CCN(Cc3ccc(Cl)s3)C2)C(=O)N1` (stereo unspecified), the INHIBITION is -155%.

Turning to `NCC(=O)N1CCCC1c1ccc(C(=O)NCc2ccoc2)s1` (stereo unspecified), the INHIBITION turned out to be 92.6%.

On to `c1ccc(O[C@H]2CO[C@@]3(CCCN(Cc4nccs4)C3)C2)nc1`, for which the INHIBITION is -90.3%.

Take `CN1CCN(Cc2ccsc2)Cc2cccnc21`: the INHIBITION is listed as -81%.

As to `N#Cc1ccc(S(=O)(=O)NCCn2ccnc2)cc1Cl`, the INHIBITION was -39.2%.

In the case of `CC(C)NC(=O)C1CCC2(CCNCC2)C1` (stereo unspecified), the INHIBITION is listed as -81.9%.

Consider `Cc1noc(C)c1CC(=O)N1CCN(Cc2cscn2)CC1`, for which the INHIBITION is reported as -151%.

Consider `Cc1ccc(CC(=O)N2CCN(CC(C)O)CC2)cn1` (stereo unspecified), for which the INHIBITION is on record as -89.8%.

Take `CCOCC(=O)NC(C)Cc1ccccc1Br` (stereo unspecified): the INHIBITION is reported as -68.7%.

Consider `CN1CCN(Cc2ccccc2CNC(=O)c2ccc(Cl)cc2F)CC1`, for which the INHIBITION was 77.2%.

`Cc1n[nH]c2c1C(c1ccc3c(c1)OCCO3)SCC(=O)N2` (stereo unspecified): the INHIBITION came out at 8.75%.

Turning to `O=C(c1cccnc1)N1C[C@@H]2OCCN(CCN3CCCC3)[C@@H]2C1`, the INHIBITION is recorded as -134%.

On to `CCn1ccnc1CN1CCCN(C(=O)Cc2ccc(C)s2)CC1`, for which the INHIBITION is -75.1%.

As to `CN(C)C[C@H]1C[C@@H]2CN(Cc3ccoc3)C[C@@H]2O1`, the INHIBITION is on record as 20.7%.

For `COCCCNC(=O)c1cn(C(C)(C)C)c2ncccc12`, the INHIBITION is listed as -71.7%.

Turning to `CC(CNS(=O)(=O)c1cccc(Cl)c1)N1CCN(C)CC1` (stereo unspecified), the INHIBITION is listed as 78%.

Regarding `CN1CCC2(CC1)CN(Cc1ccc(C3CCCCO3)o1)CCCN2C` (stereo unspecified), the INHIBITION was 81.1%.

As for `COc1ccc(CN2CCC3(CCCN(c4ncc(F)cn4)C3)C2)cc1` (stereo unspecified), the INHIBITION was 87.1%.

In the case of `Cc1nc(NCc2ccco2)nc2c1COCC21CCNC1` (stereo unspecified), the INHIBITION came to 21.7%.

Consider `CSc1cccc(CN(C)C(=O)c2cccc(C3CCCNC3)c2)c1` (stereo unspecified), for which the INHIBITION came to 77.5%.

For `Cc1cc(Cl)ccc1S(=O)(=O)NCC(C)N1CCN(C)CC1` (stereo unspecified), the INHIBITION was 74.3%.

`CN(C)Cc1cncc2c1CCN(Cc1cnn(C)c1)C2`: the INHIBITION is given as -86.8%.

Consider `Cc1ccc(CNC(C)c2cc(F)ccc2N2CCN(C)CC2)o1` (stereo unspecified), for which the INHIBITION is 83.7%.

Turning to `Cc1cc(CN2CCc3nc(-c4ccncc4)nc(O)c3CC2)c(C)s1`, the INHIBITION was 91%.

Turning to `COc1ccnc(N2C[C@H]3CC[C@@H](C2)N(CC2CC2)C3)n1`, the INHIBITION is 4.16%.

For the molecule `CN(C)CCN(CC1CCCO1)C(=O)Cc1cn2ccccc2n1` (stereo unspecified), the INHIBITION is -90.1%.

Turning to `CC[C@H]1CN2CC[C@H]1C[C@@H]2CNC(=O)Nc1cccc(C#N)c1`, the INHIBITION is recorded as -82.6%.

With `CN(C)C(=O)[C@@H]1C[C@@H]2CCN(Cc3ccncc3)C[C@@H]2O1`, the INHIBITION is given as -19.3%.

In the case of `CN1CCCCC1c1ccc(-n2ccnc2)nc1` (stereo unspecified), the INHIBITION is on record as -5.64%.

Regarding `Cc1ccc(CN(c2cc(C)nc3nc(C(F)(F)F)nn23)C2CC2)cc1`, the INHIBITION was 94%.

`CCCn1ncc(CN2CCCC(C(=O)c3ccc(Cl)cc3C)C2)c1C` (stereo unspecified): the INHIBITION was 78.4%.

As to `c1ccc(OC[C@H]2CCC[C@]23CN(Cc2nccs2)CCO3)nc1`, the INHIBITION was 6.16%.
